Compound activity as filed in PubChem BioAssay.
D1 PAM = potentiators of human D1 dopamine receptor | HEK293 TREx D1 cells, calcium flux, dopamine EC20 potentiation | potentiation, % at 10 µM | hit rate 0.036% among 360,000 | AID 504651; in the data active = potentiation above about 30%; note: 0% is about no effect
DRD3 agonist = activates the human D3 dopamine receptor | P35462 | D3R DiscoveRx beta-arrestin cells, luminescence, 90 min | max activation, % | hit rate 0.58% among 410,000 | AID 652048; in the data active = max activation above about 30%; note: 0% is about no effect
Target sequence (P35462 whole entry, looked up): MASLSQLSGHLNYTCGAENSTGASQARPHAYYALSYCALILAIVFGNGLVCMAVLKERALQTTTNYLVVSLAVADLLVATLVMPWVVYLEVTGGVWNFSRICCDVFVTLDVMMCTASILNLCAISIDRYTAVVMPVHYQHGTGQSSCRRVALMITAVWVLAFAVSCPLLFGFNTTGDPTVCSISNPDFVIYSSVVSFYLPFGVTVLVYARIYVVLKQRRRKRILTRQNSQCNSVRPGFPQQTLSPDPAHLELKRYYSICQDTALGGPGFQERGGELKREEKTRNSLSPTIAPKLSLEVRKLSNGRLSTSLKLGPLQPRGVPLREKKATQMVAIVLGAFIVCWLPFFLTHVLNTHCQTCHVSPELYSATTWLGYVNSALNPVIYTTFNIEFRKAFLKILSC
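Cells at 1500/well, incubated overnight, then treated with pinned compounds (dopamine as control) for 90 min at 37 degrees C. DiscoveRx reagent added for 30 - 60 minutes at room temperature; luminescence read.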
DRD3 antagonist = antagonists of human D3 dopamine receptor. P35462. D3R cells, DiscoveRx beta-arrestin luminescence, antagonist mode; hits give low values. max response, negative = inhibition, %. hit rate 2.5% among 360,000. AID 652054; in the data active = max response below about -50%; note: % is set by controls: 0 for no effect and ±100 for the full control effect
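Cells plated overnight at 1500 cells/well, then exposed to library compounds with dopamine controls for 90 minutes at 37 degrees C. DiscoveRx reagent added for 30–60 minutes at room temperature; luminescence read, quantitative HTS format.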
D1 antag = blocks dopamine activation of the human D1 receptor | activity change, negative = inhibition, % at 10 µM | P21728 | HEK293 TREx D1 cells, calcium flux, dopamine EC80; hits give low values | hit rate 3.2% among 360,000; in the data active = activity change below about -30%; note: % is set by controls: 0 for no effect and ±100 for the full control effect
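After overnight tetracycline induction at 30 C, force-coupled D1 HEK293 cells took up a no-wash calcium dye at room temperature. Compounds were added and monitored 180 s, and the response to EC80 dopamine was then recorded.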
D1 ag = human D1 receptor agonism. P21728. HEK293 T-REx D1 cells, calcium flux, agonist mode. activation, % at 2 µM. hit rate 1% among 360,000. AID 504660; in the data active = activation above about 30%; note: 0% is about no effect
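Agonism was scored from calcium flux recorded over 180 s (1 read/s) after pintool compound addition, following a 10-cycle baseline. Cells were inducible force-coupled HEK293 TREx D1, plated overnight at 30 C and loaded with no-wash calcium dye.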
Numbers without * were called inactive; ! = repeats disagree. Shown are actives, neighbours in structure and some others; about 6% of the full set was active somewhere.

Screening COc1ccc(CNC(=O)CC(c2ccc(OC)c(OC)c2)N2Cc3ccccc3C2=O)cc1 (configuration not stated) returned D1 PAM -2.0, DRD3 agonist 0.9, D1 antag -1.6 and D1 ag -1.5.
For CC(=O)Nc1nc2ccccc2n1CCN(C)C the results were D1 PAM 4.0, DRD3 agonist -3.0, DRD3 antagonist -15.2, D1 antag -1.9 and D1 ag 0.7.
For Cn1sccc1=O the results were D1 PAM 2.5, DRD3 agonist -16.7, DRD3 antagonist -71.0*, D1 antag 5.4 and D1 ag 1.2.
Screening Cc1ccc(SCCNC(=O)c2ccccc2F)cc1 returned D1 PAM -0.6, DRD3 agonist -6.1, DRD3 antagonist -0.5, D1 antag 3.2 and D1 ag -3.0.
COC1=C(OC)C(=O)C(CCCCCCCCCCO)=C(C)C1=O was read as D1 PAM -2.1, DRD3 agonist -6.3, D1 antag -40.6* and D1 ag 26.0.
Screening N#Cc1nc(Nc2cccc(C(F)(F)F)c2)nc(NC2CCCC2)n1 returned D1 PAM -3.2, D1 antag -11.3 and D1 ag 7.4.
For CC(OC(=O)c1ccccc1C(=O)N(C)C1CCCCC1)C(=O)NC1(C#N)CCCCC1 (configuration not stated) the results were D1 PAM -5.0, DRD3 agonist -1.3, DRD3 antagonist -15.1, D1 antag 20.9 and D1 ag 1.0.
`Cc1ccc(C)c(OCC(=O)NNC(=O)CCN2CCN(c3ccccc3)CC2)c1` gave D1 PAM -0.1, DRD3 agonist -5.8, DRD3 antagonist -71.4*, D1 antag 4.6 and D1 ag 0.9.
`Cc1cn(C)c(CC(=O)NCc2ccccc2Cl)c1C(=O)O` gave D1 PAM -3.0, DRD3 agonist 6.4, D1 antag 16.9 and D1 ag -1.2.
Screening N#C/C(C(=O)N1CCOCC1)=c1/s/c(=C\c2ccccn2)c(=O)n1-c1ccccc1 returned D1 PAM -4.5, DRD3 agonist 7.1, DRD3 antagonist 6.0, D1 antag -26.0 and D1 ag -0.3.
Screening O=C1c2cccnc2C(Nc2ccccc2Br)N1Cc1ccco1 (configuration not stated) returned D1 PAM 6.8, DRD3 agonist 1.7, DRD3 antagonist -16.4, D1 antag -53.4* and D1 ag -3.1.
`CCN(CC)S(=O)(=O)c1ccc(NC2CCN(Cc3ccccc3)CC2)nc1` gave D1 PAM -8.8, DRD3 agonist -14.2, DRD3 antagonist -20.0, D1 antag -37.5* and D1 ag 34.3*.
For CSc1cccc(NC(=O)Cn2c(=O)n(Cc3ccccc3)c(=O)c3sc4ccccc4c32)c1 the results were D1 PAM -1.9, DRD3 agonist 6.1, D1 antag 1.5 and D1 ag 6.3.
For CCCCC1=CC2=CC(=O)C(C)(OC(=O)CC)C(=O)C2=CN1c1ccc(OC)cc1 (configuration not stated) the results were D1 PAM 2.4, DRD3 agonist 1.9, DRD3 antagonist -7.7, D1 antag 10.2 and D1 ag 0.2.
For O=C(N/N=C/c1cc(Cl)cc([N+](=O)[O-])c1O)c1ccccc1NS(=O)(=O)c1cccs1 the results were D1 PAM -3.0, DRD3 agonist -12.8, DRD3 antagonist inconclusive, D1 antag -30.4* and D1 ag 4.0.
COc1ccccc1NC(=O)CSC1=Nc2ccccc2N=C(c2ccc(F)cc2)C1 was read as D1 PAM -2.4, DRD3 agonist 0.2, D1 antag -4.5 and D1 ag 5.2.
`Cc1ccc(NC(=O)c2cccc(NC(=O)N3CCSc4ncccc43)c2)cc1Cl` gave D1 PAM -2.1, DRD3 agonist 4.4, D1 antag 4.1 and D1 ag 1.7.
`O=C1NC(=O)/C(=C\c2ccccc2Oc2ccc(F)c(F)c2)S1` gave D1 PAM -1.8, DRD3 agonist -0.2, DRD3 antagonist -5.0, D1 antag -34.3* and D1 ag 7.8.
O=C(NC(=S)Nc1ccccn1)c1cc(-c2ccccc2)nc2ccccc12 was read as D1 PAM 0.0, DRD3 agonist 1.6, DRD3 antagonist -4.3, D1 antag -3.6 and D1 ag 9.6.
